{
  "source": "the supplement of paper PMC8726507",
  "note": "A number with no mark means an inactive call.",
  "data": [
    {"test_system": "Plasmodium falciparum NF54-HGL (transmission to Anopheles stephensi)", "assay": "percentage of barcode signal found in uninfected mosquitoes (transmission-blocking activity); higher = stronger blocking of transmission to mosquito, active = 80 or more", "conditions": "10 µM; gametocyte preincubation time 24 h; readout time post-feed 8 days", "procedure": "(§1)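 The mixture was fed to Anopheles stephensi in 96-well plates as blood meals tagged with DNA-barcoded Asaia bacteria. Eight days later, mosquitoes were classed infected or uninfected by luminescence (mean + 5 SD of unfed controls). Barcodes were quantified by Luminex MagPlex-TAG in the pooled uninfected and infected Asaia cultures, background-corrected, and the score is % of barcode signal in uninfected mosquitoes = 100*Iu/(Iu+Ii).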", "units": {"percentage of barcode signal found in uninfected mosquitoes": "%"}, "values": [
      {"smiles": "Cc1cc(C2=NOC(c3cc(Cl)c(F)c(Cl)c3)(C(F)(F)F)C2)ccc1C(=O)NCc1ccc2c(c1)C(C)(C)OB2O", "note": "(centres undefined)", "percentage of barcode signal found in uninfected mosquitoes": 43.3},
      {"smiles": "CCc1nn(C)c(C(=O)NCc2ccc(Oc3ccc(C)cc3)cc2)c1Cl", "percentage of barcode signal found in uninfected mosquitoes": 25.8},
      {"smiles": "CC1(C)OB(O)c2ccc(C3=NOC(c4cc(Cl)c(F)c(Cl)c4)(C(F)(F)F)C3)cc21", "note": "(centres undefined)", "percentage of barcode signal found in uninfected mosquitoes": -4.84},
      {"smiles": "Nc1c2c(nc3sc4c(c13)CCCC4)CCCC2", "percentage of barcode signal found in uninfected mosquitoes": 42},
      {"smiles": "Cc1nn(Cc2ccccc2)c(Cl)c1C(=O)NC1CCCCCC1", "percentage of barcode signal found in uninfected mosquitoes": 2.01},
      {"smiles": "CC(C)(C)C(O)C(Oc1ccc(-c2ccccc2)cc1)n1cncn1", "note": "(centres undefined)", "percentage of barcode signal found in uninfected mosquitoes": -1.02},
      {"smiles": "CC1COC(Cn2cncn2)(c2ccc(Oc3ccc(Cl)cc3)cc2Cl)O1", "note": "(centres undefined)", "percentage of barcode signal found in uninfected mosquitoes": 19.1},
      {"smiles": "CO/C=C(/C(=O)OC)c1ccccc1Oc1cc(Oc2ccccc2C#N)ncn1", "percentage of barcode signal found in uninfected mosquitoes": 69.5}
    ]},
    {"test_system": "Plasmodium falciparum NF54-HGL (transmission to Anopheles stephensi)", "assay": "percentage of barcode signal found in uninfected mosquitoes (transmission-blocking activity); higher = stronger blocking of transmission to mosquito, active = 80 or more", "conditions": "20 µM; gametocyte preincubation time 24 h; readout time post-feed 8 days", "procedure": "as §1", "values": [
      {"smiles": "O=C1O[C@@H](COc2ccon2)CN1c1cc(F)c(C2=CCN(Cc3ccccc3)CC2)c(F)c1", "percentage of barcode signal found in uninfected mosquitoes": "29.7%"},
      {"smiles": "CO[C@@H]1CN(c2ccc(C#CC3(O)CN4CCC3CC4)c(Cc3ccccc3)n2)C[C@H]1O", "note": "(some centres undefined)", "percentage of barcode signal found in uninfected mosquitoes": "43%"},
      {"smiles": "O=C1O[C@@H](CO)CN1c1cc(F)c(C2=CCN(Cc3ccccc3)CC2)c(F)c1", "percentage of barcode signal found in uninfected mosquitoes": "0.248%"},
      {"smiles": "Cc1cccc(C(=O)Nc2ccnc(N(C)C3CCN(CC(C)C)CC3)c2)c1", "percentage of barcode signal found in uninfected mosquitoes": "46.4%"},
      {"smiles": "Cc1nn(C)c(C)c1NS(=O)(=O)c1c(Cl)cc(-c2ccnc(N3CCNCC3)c2)cc1Cl", "percentage of barcode signal found in uninfected mosquitoes": "48.9%"},
      {"smiles": "CO/N=C(\\C(=O)OC)c1ccccc1CO/N=C(\\C)c1cccc(C(F)(F)F)c1", "percentage of barcode signal found in uninfected mosquitoes": "83.6% (active)"}
    ]}
  ]
}
